HEK293 tox: Cytotoxic Profiling in HEK 293 Cell Line of Diverse Libraries Using Quantitative High-Throughput Screening | 94,000 tested, 6.6% active | HEK 293 viability, ATP luminescence (CellTiter-Glo), 48-72 h | Potency, µM (doses to about 115 µM), for inactives: at the highest dose activity change, negative = cytotoxicity, hits mostly inhibitors; further: on the % scale 0 is the no-effect control and ±100 the full control effect; nearly all actives have a fitted effect of over 60% in size
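ATP-coupled CellTiter-Glo luminescence served as viability read-out, recorded 10 min after reagent addition at room temperature. HEK 293 cells, 250 cells/well, had been incubated with pintool-transferred compound for 48 or 72 hr at 37 degree Celsius.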
NPR1 antag: Natriuretic polypeptide receptor (hNpr1) antagonism - Primary qHTS; 76,000 tested, 1.6% active; HEK293 hNpr1 GloSensor cGMP, ANP-stimulated luminescence; Potency, µM (doses to about 46.3 µM), for the others: at the highest dose activity change, negative = inhibition, hits mostly inhibitors; Atrial natriuretic peptide receptor 1 (Homo sapiens), P16066; calls by dose curve; further: on the % scale 0 is the no-effect control and ±100 the full control effect; nearly all actives have a fitted effect of over 60% in size
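HEK293 cells stably expressing human Npr1 and cGMP GloSensor pGS-40F, loaded 2 h with 2% GloSensor reagent, given compound 30 min at room temperature. Luminescence read before and 20 min after 0.1 nM hNppA.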
GPT2 inhibitor: Primary qHTS assay for inhibitors of Glutamate pyruvate transaminase 2 (GPT2); Alanine aminotransferase 2 (Homo sapiens), Q8TD30; Potency, µM (titrated, usually from 57.7 µM), for inactives: at the top dose activity change, negative = inhibition, actives largely listed as inhibitors; AID 1671188, 2021; 100,000 tested, 0.25% active; Recombinant GPT2, coupled pyruvate oxidase/HRP Amplex Red fluorescence; further: on the % scale 0 is the no-effect control and ±100 the full control effect; nearly all actives have a fitted effect of over 60% in size
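Fluorescence of coupled pyruvate oxidase/HRP/Amplex Red system (50uM Amplex, 30 min, dark) reports pyruvate formed by GPT2. Enzyme reaction: 10ng/uL GPT2, 2mM L-alanine, 250uM a-KG, 30 min room temperature, pH 7.5; 50uM AOA control.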
3T3 cytotox: Cytotoxic Profiling in NIH 3T3 Cell Line of Diverse Libraries Using Quantitative High-Throughput Screening; 94,000 tested, 4.3% active; NIH 3T3 viability, CellTiter-Glo ATP luminescence, 48-72 h; AID 1345082, 2018; Potency, µM (titrated, usually from 96.7 µM), for the others: at the top dose activity change, negative = cytotoxicity, hits mostly inhibitors; further: on the % scale 0 is the no-effect control and ±100 the full control effect; nearly all actives have a fitted effect of over 55% in size
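ATP-dependent luminescence (CellTiter-Glo) served as the viability signal for NIH 3T3 cells treated with compound for 48 or 72 hr at 37 °C.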
FLuc inh-1: Firefly luciferase inhibition profiling of diverse chemical library using quantitative high-throughput screening; Luciferin 4-monooxygenase (Photinus pyralis), P08659; 76,000 tested, 2.5% active; purified P. pyralis luciferase, luminescence, biochemical; Potency, µM (top dose mostly 115 µM), usual class: inhibitors; further: on the % scale 0 is the no-effect control and ±100 the full control effect; nearly all actives have a fitted effect of over 65% in size
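Inhibitors were tested against purified firefly luciferase in a biochemical, low-substrate format (both substrates at 10uM) and luminescence measured with a CCD imager.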
FLuc SDR -ATP: Firefly luciferase (FLuc-C-HiBiT) SDR gain of signal screen - without ATP; AID 1963318, 2024; Purified FLuc-C-HiBiT, Nano-Glo HiBiT luminescence, no ATP; shares compounds with FLuc inh-1; 1,300 tested, 7.8% active; Potency, µM (doses to about 32.7 µM), inactives show at the highest dose activation (signal gain), most hits filed as activators; further: nearly all actives have a fitted effect of over 55% in size
FLuc SDR ATP: Firefly luciferase (FLuc-C-HiBiT) SDR gain of signal screen - plus ATP; Potency, µM (doses to about 32.7 µM), for inactives: top-dose activation (gain of signal), most hits filed as activators; shares compounds with FLuc inh-1; purified FLuc-C-HiBiT + ATP, HiBiT complementation luminescence; 1,300 tested, 8.7% active;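 further: signal reports ligand binding via conformational change of the enzyme rather than luciferase catalysis; % of control where 0% means no effect; nearly all actives have a fitted effect of over 55% in size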
FLuc inh-2: Firefly luciferase (FLuc-C-HiBiT) enzymatic inhibition screen - Functional assay. Potency, µM (doses to about 32.7 µM), for the others: at the top dose activity change, negative = inhibition, usual class: inhibitors. shares compounds with FLuc inh-1. AID 1963320, 2024. 1,300 tested, 42% active. purified FLuc-C-HiBiT enzyme, luciferin luminescence; further: on the % scale 0 is the no-effect control and ±100 the full control effect; nearly all actives have a fitted effect of over 70% in size
Starred values were filed as active, the others as inactive; ! = not confirmed by another sample; [ ] = another dose, or the depositor's remark. Hits are enriched below; roughly 10% of the tested compounds scored in any of these assays. Unless noted, the call rests on the fitted dose curve; in most records, active means well fitted curve in the direction sought with a large enough effect; inconclusive means small, poorly fitted or top-dose-only effect, or another doubt; inactive means no such curve, though single readings can be large; an effect the other way counts as inactive or inconclusive. Potency means the concentration at half of the fitted maximal effect.

What do the screens show for `Fc1ccc(NCc2ccccc2-c2nnc(-c3ccccc3Cl)o2)cc1Cl`?
FLuc SDR -ATP: 17%; FLuc SDR ATP: 9%; FLuc inh-2: inconclusive

How did Clc1ccc2c(c1)-n1cc(-c3ccccc3)nc1CO2 do in these assays?
FLuc SDR -ATP: 16%; FLuc SDR ATP: 11%; FLuc inh-2: -19%

What do the screens show for `Cc1cc(C)c(CNC(=O)c2cc(-c3ccc(CN(C)C)cc3)cc3ncn(C)c23)c(=O)[nH]1`?
HEK293 tox: inactive; NPR1 antag: 1%; GPT2 inhibitor: 1%; 3T3 cytotox: inconclusive; FLuc inh-1: inconclusive

What do the screens show for `Cc1ccc(Nc2ncnc3c2nc2n3CCCC2)c(Br)c1`?
FLuc SDR -ATP: inconclusive; FLuc SDR ATP: inconclusive; FLuc inh-2: 5µM*

Results for Cn1nc(C2CCCC2)cc1NC(=O)c1ccc(C(F)(F)F)cc1 ?
HEK293 tox: inconclusive; GPT2 inhibitor: 4%[88.5 µM]; 3T3 cytotox: inconclusive

How did Cn1ncc2c(C(=O)NCC(F)F)cc(-c3cccc(C(F)(F)F)c3)nc21 do in these assays?
HEK293 tox: -2%; 3T3 cytotox: -10%

How did COc1ccccc1-c1nc(-c2cccc(C(=O)O)c2)no1 do in these assays?
FLuc SDR -ATP: 8.8µM*; FLuc SDR ATP: 0.007µM*; FLuc inh-2: 0.0062µM*

How did O=C1c2cnc(-c3cccc(F)c3)nc2OCCN1c1ccccc1 do in these assays?
HEK293 tox: 100µM*; NPR1 antag: -29%[70.6 µM]; GPT2 inhibitor: -10%[88.5 µM]; 3T3 cytotox: inconclusive; FLuc inh-1: 0.89µM*; FLuc SDR -ATP: inconclusive; FLuc SDR ATP: inconclusive; FLuc inh-2: 14µM*

What do the screens show for `CN1CCc2c([nH]c3ccccc23)C12CCN(C(=O)c1ccccn1)CC2`?
HEK293 tox: inactive; NPR1 antag: 1%; GPT2 inhibitor: inactive; 3T3 cytotox: 2%; FLuc inh-1: inactive

Results for C[C@@H]1CN(c2cnc3ccccc3n2)CC[C@@]1(O)C1CCC1 ?
HEK293 tox: inconclusive; NPR1 antag: inconclusive; GPT2 inhibitor: -4%; 3T3 cytotox: inconclusive; FLuc inh-1: 4µM*; FLuc SDR -ATP: 22%; FLuc SDR ATP: 17%; FLuc inh-2: inconclusive

Results for Cc1ccc(NC(=O)Cn2ccn3nc(-c4ccc(F)cc4)c(CO)c3c2=O)c(C)c1 ?
HEK293 tox: inconclusive; NPR1 antag: 0%; GPT2 inhibitor: inconclusive; 3T3 cytotox: inconclusive; FLuc inh-1: inactive

How did CCCN1CCCC2(CCN(c3cc(C)c4cccc(OC)c4n3)C2)C1=O (stereo unspecified) do in these assays?
HEK293 tox: inconclusive; NPR1 antag: -2%; GPT2 inhibitor: -10%[11.5 µM]; 3T3 cytotox: -17%; FLuc inh-1: inactive

How did Cn1ncc(N2CCC(NC(=O)c3ccc4c(c3)OCO4)CC2)cc1=O do in these assays?
HEK293 tox: -11%; NPR1 antag: -4%; GPT2 inhibitor: inactive; 3T3 cytotox: -1%; FLuc inh-1: inactive

How did COc1ccc(CN(C(=O)c2cc3ccccc3oc2=O)C2CCS(=O)(=O)C2)cc1OC (stereo unspecified) do in these assays?
FLuc SDR -ATP: 20%; FLuc SDR ATP: inconclusive; FLuc inh-2: -17%

What do the screens show for `COc1cccc(CNC(=O)c2cn3cc(-c4cccnc4)sc3n2)c1`?
HEK293 tox: -31%; GPT2 inhibitor: inactive; 3T3 cytotox: inconclusive

Results for Cc1ccc(OCc2nc(C3CN(C(=O)C4(c5ccccc5)CC4)C3)no2)cc1 ?
HEK293 tox: inconclusive; NPR1 antag: 1%; GPT2 inhibitor: inactive; 3T3 cytotox: inconclusive; FLuc inh-1: inactive

What do the screens show for `CSc1ccc(-c2cccc(C(=O)NCC(=O)N(C)C)c2)cc1`?
HEK293 tox: inconclusive; GPT2 inhibitor: inactive; 3T3 cytotox: inconclusive

What do the screens show for `O=C(NC1CCCN(c2cc(-c3ccc(F)cc3)[nH]n2)C1)c1ccc2ncccc2c1` (stereo unspecified)?
HEK293 tox: inconclusive; NPR1 antag: -19%; GPT2 inhibitor: inconclusive; 3T3 cytotox: inconclusive; FLuc inh-1: 4.5µM*; FLuc SDR -ATP: -3%; FLuc SDR ATP: -3%; FLuc inh-2: 8.8µM*

What do the screens show for `COc1ccc(-c2nc3ncccc3[nH]2)cc1`?
HEK293 tox: 79µM*; NPR1 antag: -17%[70.6 µM]; GPT2 inhibitor: 0%[88.5 µM]; 3T3 cytotox: 79µM*!; FLuc inh-1: 13µM*; FLuc SDR -ATP: inconclusive; FLuc SDR ATP: inconclusive; FLuc inh-2: 16µM*

What do the screens show for `COc1ccccc1Cn1c(=O)c(C(=O)N2CCN(C(=O)c3ccc(C)cc3)CC2)nc2cccnc21`?
HEK293 tox: -15%; GPT2 inhibitor: inactive; 3T3 cytotox: inconclusive

Results for CCOC(=O)C(Cc1cccc(N2CCC(N(c3ccccc3)c3ccccc3)CC2)c1F)OC (stereo unspecified) ?
HEK293 tox: inconclusive; 3T3 cytotox: -18%

How did CCN1CCN(C(=O)c2nc3sccn3c2-c2ccc(OC)cc2)CC1 do in these assays?
HEK293 tox: 3%; GPT2 inhibitor: 3%; 3T3 cytotox: -3%

How did COC[C@H]1CCCN1Cc1cn(Cc2ccccc2)nc1-c1cc2ccccc2o1 do in these assays?
HEK293 tox: inconclusive; NPR1 antag: -12%; GPT2 inhibitor: -1%; 3T3 cytotox: inconclusive; FLuc inh-1: inconclusive

Source: PubChem (National Center for Advancing Translational Sciences (NCATS))
